This is part of a sample that, as a whole, favours compounds with a hit. Of some 79,000 tested, about 15% had one in any assay. Values without a mark were called inactive. Activity calls are given as the source filed them. Cut-off read from the data, not from the text of the source: active = growth inhibition above about 70%; inactive = the rest.

Test [1] is described as follows: NCI Yeast Anticancer Drug Screen. Data for the rad50 strain (AID 155).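 Note: 0% = growth of vehicle-only cultures of the same strain.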 To be noted: S. cerevisiae rad50 strain growth inhibition; at 50.0 µM; hits give high values. A digest of the protocol:
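DNA repair mutant yeast, compound exposure, growth read-out; inhibition is taken relative to vehicle.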

A short description of test [2]: NCI Yeast Anticancer Drug Screen. Data for the mec2-1 strain (AID 157). Conditions: S. cerevisiae mec2-1 strain, at 50.0 µM, hits give high values. A digest of the protocol: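 Readout is yeast growth inhibition, normalised to vehicle-treated controls, in the mec2-1 strain exposed to compound.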
Test [3] is described as follows: NCI Yeast Anticancer Drug Screen. Data for the sgs1 mgt1 strain (AID 161).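 Note: 0% = growth of cultures given vehicle only.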 Conditions: S. cerevisiae sgs1 mgt1 strain, at 50.0 µM, hits give high values. Summed up: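 Compounds are added to genetically altered yeast, and growth is compared with cultures given vehicle alone to give percent inhibition.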
Test [4] in a line: NCI Yeast Anticancer Drug Screen. Data for the cln2 rad14 strain (AID 165).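 Note: 0% = growth equal to vehicle treated cultures.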 Conditions: S. cerevisiae cln2 rad14 strain, at 50.0 µM, hits give high values. A digest of the protocol:
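Relative to vehicle controls, growth inhibition of compound-treated cln2 rad14 yeast was recorded.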

Test [5] in a line: NCI Yeast Anticancer Drug Screen. Data for the bub3 strain (AID 167). To be noted: S. cerevisiae bub3 mutant strain, at 50.0 µM, hits give high values. A digest of the protocol: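 In this screen, a yeast mutant lacking normal mitotic checkpoint function is challenged with compound. Relative growth versus vehicle gives the inhibition value.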
A short description of test [6]: NCI Yeast Anticancer Drug Screen. Data for the mlh1 rad18 strain (AID 175). Conditions: S. cerevisiae mlh1 rad18 strain growth inhibition; at 50.0 µM; hits give high values. A digest of the protocol:
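Test agents were incubated with a yeast strain of defined genotype (DNA damage repair defect). Inhibition of growth was derived by comparison with vehicle-exposed cultures.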

Turning to `CC1C/C=C2\CSC(NC(=O)/C3=C\N(C/C=C/C=C/C(O)CC(O)CC(=O)N3)C2=O)C(=O)O1` (stereo not given), the growth inhibition in test [1] is 13.7%; in test [2], 11.7%; in test [3], 22.2%; in test [4], 19%; in test [5], 17.5%; in test [6] it was 18.2%.

Regarding `Cc1ccccc1NCc1ccccc1`, the growth inhibition was 25.8% in test [1]; -3.2% in test [2]; 15.3% in test [3]; -29.8% in test [4]; 0.35% in test [5]; 23.1% in test [6].

As to `NC(=S)N/N=C1/CCCC/C1=N/O`, the growth inhibition in test [1] was 46.1%; in test [2] it was 33.1%; in test [3] it was 36.2%; in test [4], -0.15%; in test [5], 25.2%; in test [6] it was -6.35%.

As to `O=c1[nH]c(=S)[nH]c2[nH]ccc12`, the growth inhibition was 6.75% in test [1]; -13.9% in test [2]; -19.6% in test [3]; -1.1% in test [4]; -0.6% in test [5]; -4.4% in test [6].

As for `C1=CCOCOC1`, the growth inhibition in test [1] is -2.35%; in test [2], -24.4%; in test [3] it was -2.35%; in test [4], -8%; in test [5] it was -8.95%; in test [6], -38.1%.

Regarding `Cn1c(=O)c2c(n(C)c1=O)n(C)c(=O)n2C`, the growth inhibition was 18.3% in test [1]; 8.25% in test [2]; -18.9% in test [3]; 12.7% in test [4]; 1.85% in test [5]; 15.9% in test [6].

Consider `CCOC(=O)n1ccnc1`, for which the growth inhibition in test [1] was -6.4%; in test [2] it was -5.45%; in test [3], 1.5%; in test [4], 8%; in test [5], 9.05%; in test [6], -2.95%.

Consider `Cc1c(Cl)cc(C(C)(C)C)c(O)c1Cc1c(C)c(Cl)cc(C(C)(C)C)c1O`, for which the growth inhibition in test [1] was 19.4%; in test [2], -8.3%; in test [3], -46.6%; in test [4], 12.3%; in test [5], 0%; in test [6], 1.95%.

As for `COC(=O)C1Cc2ccc(C)cc2C1=O` (stereo not given), the growth inhibition in test [1] was -37.7%; in test [2], -4.6%; in test [3], -1.95%; in test [4], 26.1%; in test [5], 15.4%; in test [6] it was -4.3%.

Regarding `O=C1N(c2cccc(F)c2)C(=O)N1c1cccc(F)c1`, the growth inhibition in test [1] is 27.4%; in test [2], 3.3%; in test [3], -9.1%; in test [4], 13.2%; in test [5], -1.1%; in test [6], 5.5%.

On to `CCCCc1c(O)c(N=NC(N)=S)c2ccccc2c1O`, for which the growth inhibition in test [1] is 14.9%; in test [2], 8.45%; in test [3] it was 36.8%; in test [4], -22.1%; in test [5], 32.6%; in test [6], 43.5%.

Take `O=C(O)c1cccc(C(=O)O)c1S(=O)Cc1ccccc1` (stereo not given): the growth inhibition in test [1] was 3.45%; in test [2], -15.1%; in test [3] it was 1.2%; in test [4], -0.15%; in test [5] it was -17.1%; in test [6] it was 17.9%.

For `COc1cccc(/C=C/C(=O)c2sc(C(N)=S)nc2C)c1O`, the growth inhibition in test [1] was 14.2%; in test [2], 1.7%; in test [3] it was 5.2%; in test [4], 25.9%; in test [5] it was -3.75%; in test [6], 7.6%.

As for `Cc1nc(N)[nH]c(=O)c1-n1nnc2ccccc2c1=O`, the growth inhibition was 0.15% in test [1]; 17.1% in test [2]; 14.1% in test [3]; -2.1% in test [4]; 0.9% in test [5]; -4.1% in test [6].

For the molecule `CCOC(=O)C(=O)N=Nc1nc2c(O)c3ccccc3c(O)c2s1`, the growth inhibition is 78.2% (active) in test [1]; 87.8% (active) in test [2]; 83% (active) in test [3]; 45.8% in test [4]; 89.2% (active) in test [5]; 58.5% in test [6].

Turning to `O=[N+]([O-])c1ccc(C2ON2c2ccccc2)cc1` (stereo not given) (tested in a mixture with another compound), the growth inhibition in test [1] is 3.95%; in test [2] it was -1.45%; in test [3], 20.7%; in test [4], -9.7%; in test [5], -7.4%; in test [6], 25.6%.

For the molecule `COc1cc(C(c2ccc(O)c(OC)c2)c2ccc(O)c(OC)c2)ccc1O`, the growth inhibition in test [1] was 31.9%; in test [2], 15.2%; in test [3], 34.6%; in test [4], 30.1%; in test [5] it was 4.95%; in test [6] it was 24.9%.

For the molecule `COc1ccc(OC)c(N=Nc2cc(OC)ccc2OC)c1`, the growth inhibition in test [1] is -13.6%; in test [2], -7.8%; in test [3], 1.1%; in test [4], -13.8%; in test [5], 3.3%; in test [6], -11.9%.

Consider `O=C1c2ccccc2CC12Cc1ccc3c(c1C2=O)CCCC3` (stereo not given), for which the growth inhibition in test [1] was -11.2%; in test [2] it was -14.4%; in test [3], -3.85%; in test [4] it was -30.2%; in test [5], -3.55%; in test [6] it was -33.5%.

On to `O=c1[nH]cnc2c1cnn2Cc1ccccc1`, for which the growth inhibition in test [1] was 4.1%; in test [2], -4.85%; in test [3] it was 1.2%; in test [4] it was 2.1%; in test [5], 26.1%; in test [6] it was 1.95%.

Turning to `Cc1ccc(NC(=O)Oc2ccc(F)cc2)cc1NC(=O)Oc1ccc(F)cc1`, the growth inhibition in test [1] is 25.9%; in test [2], 13.3%; in test [3], 15.3%; in test [4], 15.2%; in test [5], -4.95%; in test [6] it was 33.6%.

Turning to `OCC1(F)CC1(c1ccccc1)c1ccccc1` (stereo not given), the growth inhibition in test [1] is 0.45%; in test [2] it was -2.85%; in test [3], 7.45%; in test [4], 12.7%; in test [5] it was -13.4%; in test [6], -22.6%.

With `O=c1[nH]c(O)c(/C=N/C(=S)NCc2ccccc2)c(=O)[nH]1`, the growth inhibition was -41% in test [1]; -37.9% in test [2]; -26.1% in test [3]; 5.9% in test [4]; -0.55% in test [5]; -12.3% in test [6].

For `COC(=O)C(=O)Cc1nc2ccccc2s1`, the growth inhibition in test [1] was 6.25%; in test [2], 1.35%; in test [3], 6.15%; in test [4], -29.8%; in test [5] it was -7.3%; in test [6], 7.3%.

Consider `NC(=O)N/N=C1\CCCC(OC(=O)c2ccccc2)CC1` (stereo not given), for which the growth inhibition in test [1] was 2.85%; in test [2] it was -27.7%; in test [3] it was -16.8%; in test [4] it was -20.1%; in test [5], -1.5%; in test [6] it was -20.8%.

For the molecule `COc1cc(C)oc(=O)c1`, the growth inhibition in test [1] is -6.1%; in test [2], 6.15%; in test [3], -2.45%; in test [4], -16.6%; in test [5], 8.1%; in test [6] it was 3.3%.

Consider `CN(C)c1noc2c1c(=O)n(C)c(=O)n2C`, for which the growth inhibition in test [1] is -27.8%; in test [2], -9.95%; in test [3] it was -11.6%; in test [4], -12.1%; in test [5], 2.6%; in test [6], 14.8%.

In the case of `CCNC(=O)C1CC2C=CC1C2` (stereo not given), the growth inhibition in test [1] was -1.25%; in test [2] it was 2.1%; in test [3], 4.2%; in test [4], 12.6%; in test [5], 3.05%; in test [6] it was 1.5%.

In the case of `c1ccc(Oc2ccccc2-c2ccccc2)cc1`, the growth inhibition in test [1] was 6.1%; in test [2], -26.1%; in test [3] it was -0.7%; in test [4], -0.65%; in test [5], -23.1%; in test [6] it was 15.9%.

On to `CC(=O)/C(=C/N1CCNC1=S)C(=O)Nc1ccc(Cl)cc1`, for which the growth inhibition in test [1] was -34.5%; in test [2], -24%; in test [3] it was -39.6%; in test [4], 0.2%; in test [5], -39.2%; in test [6], -26.3%.

As to `COc1ccc2cc(-c3ccc(OC)c(OC)c3)c(=O)oc2c1`, the growth inhibition is -12.4% in test [1]; -9.9% in test [2]; -7.65% in test [3]; -8.9% in test [4]; -7.15% in test [5]; -18.2% in test [6].

Turning to `C/C(=N\NC(=S)N1CCCC1)c1ccc[nH]1`, the growth inhibition in test [1] is -6.55%; in test [2], 3.05%; in test [3], -0.05%; in test [4] it was -11.6%; in test [5], -7.75%; in test [6] it was -2.3%.

In the case of `CCCCCCCCCCCCCCCC(=O)O`, the growth inhibition in test [1] is -12.9%; in test [2], -34.1%; in test [3], -18.9%; in test [4] it was -2.9%; in test [5], -29.8%; in test [6] it was -34.9%.

For `CC1(O)C2C3C(I)C4C5C3C1C5C42` (stereo not given), the growth inhibition is 22.6% in test [1]; 9.05% in test [2]; 10.1% in test [3]; 6.7% in test [4]; 10.3% in test [5]; 17.4% in test [6].

With `Cc1ccc(Cc2n[nH]c(=O)n2/N=C\CC/C=N\n2c(Cc3ccc(C)cc3)n[nH]c2=O)cc1`, the growth inhibition in test [1] was -13.9%; in test [2], -23.6%; in test [3], -18.1%; in test [4], -0.9%; in test [5], -28.9%; in test [6], -4.05%.

With `CN=S(=O)(OC/C=C/COS(=O)(=NC)c1ccc(C)cc1)c1ccc(C)cc1` (stereo not given), the growth inhibition in test [1] was -17.9%; in test [2] it was -21.9%; in test [3] it was -24.1%; in test [4], -8.55%; in test [5] it was -10.4%; in test [6], -26.3%.

Regarding `O=C(NCCCl)NCC1CCCCO1` (stereo not given), the growth inhibition in test [1] was -2.8%; in test [2], 7%; in test [3], 0.2%; in test [4] it was -76.3%; in test [5] it was -3.9%; in test [6] it was -12%.

For `O=S(=O)(O)SCCNCCCCc1ccccc1`, the growth inhibition in test [1] was -11.2%; in test [2] it was -3%; in test [3], 2.3%; in test [4] it was -5.35%; in test [5], -6.4%; in test [6], -22.8%.

With `CCOC1CCC(C(=O)CC)C(C#N)(C#N)C1(C#N)C#N` (stereo not given), the growth inhibition is 22.6% in test [1]; 13.7% in test [2]; 4.75% in test [3]; 12.8% in test [4]; 11.8% in test [5]; 7.8% in test [6].

For the molecule `O=S(=O)(O)CC(NCc1ccccc1)c1ccccc1` (stereo not given), the growth inhibition in test [1] was -28.9%; in test [2], -0.45%; in test [3], -19.6%; in test [4] it was -36.9%; in test [5], 13.8%; in test [6], -5%.

The values are drawn from PubChem BioAssay (NCI).
